Data reported in the supplement of paper PMC6805474.

How the values were obtained:
[1] = system: Schistosoma mansoni schistosomula (LE); experiment: XTT viability relative to DMSO control; higher = more viable (less active); conditions: 72 h; 10 µM
Procedure: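 XTT/PMS was then added for a further 24 h (72 h total) and A450 was read. % viability = (sample - heat-killed control)/(DMSO control - heat-killed control) x 100, from duplicate wells in two independent experiments.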

[2] = system: Schistosoma mansoni schistosomula (NMRI); experiment: phenotypic severity score (0-4); higher = more antischistosomal effect, active = 2 or more; conditions: 10 µM
[3] = system: Schistosoma mansoni schistosomula (Liberian); experiment: drug effect (1 - score/DMSO control score) (fraction); higher = more antischistosomal effect, active = 0.5 or more; extreme values may be limits of the assay; conditions: 10 µM
In short: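 Schistosomula of the Liberian strain of Schistosoma mansoni were mechanically transformed from cercariae, pre-incubated for at least 12 h, and placed at 50 per well in flat-bottom 96-well plates with Medium 199 containing 5% FCS. Compounds were tested in duplicate at 10 µM at 37 °C and 5% CO2, alongside wells holding 0.1% DMSO. Parasites were scored visually at 10× after 24, 48 and 72 h on a quarter-point scale running from 3 (normal) to 0 (dead). Drug effect came from the mean test-well score relative to the mean DMSO-well score, with negative values set to zero and plates accepted only when the DMSO wells averaged at least 2.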
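Wherever phenotypic severity score (0-4) is given: visual microscopic scoring of shape, motility and density changes versus 0.5% DMSO solvent controls, one point per descriptor, degeneracy or death scored 4, mean of duplicate wells.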

COc1ccc(OC)c(NCc2ccc3nc(N)nc(N)c3c2Cl)c1
inactive: phenotypic severity score ([2]; 24 h) 0 | phenotypic severity score ([2]; 72 h) 0 | drug effect ([3]; 24 h) < 0 | drug effect ([3]; 48 h) 0.05 | drug effect ([3]; 72 h) 0.278
109%: XTT viability [1]
active: phenotypic severity score ([2]; 48 h) 2

CCc1nc2ccc(Cl)cn2c1C(=O)NCc1ccc(N2CCC(c3ccc(OC(F)(F)F)cc3)CC2)cc1
66.8%: XTT viability [1]
inactive: phenotypic severity score ([2]; 24 h) 1 | phenotypic severity score ([2]; 48 h) 0 | phenotypic severity score ([2]; 72 h) 0 | drug effect ([3]; 24 h) 0.105 | drug effect ([3]; 48 h) 0.0556 | drug effect ([3]; 72 h) < 0

Nc1nc(N)c2c3c(sc2n1)CN(Cc1ccccc1)CC3
inactive: phenotypic severity score ([2]; 24 h) 0 | phenotypic severity score ([2]; 48 h) 0 | phenotypic severity score ([2]; 72 h) 0 | drug effect ([3]; 24 h) 0.15 | drug effect ([3]; 48 h) 0.278 | drug effect ([3]; 72 h) 0.438
131%: XTT viability [1]

CC(C)(CN)c1nc(-c2ccc(Cl)c(O)c2)c(-c2ccnc(N)n2)[nH]1
inactive: phenotypic severity score ([2]; 24 h) 0 | phenotypic severity score ([2]; 48 h) 0 | phenotypic severity score ([2]; 72 h) 0 | drug effect ([3]; 24 h) 0.15 | drug effect ([3]; 48 h) 0.167 | drug effect ([3]; 72 h) 0.312
156%: XTT viability [1]

CC1=NN(c2nc3ccccc3s2)C(=O)C1Cc1cccc2ccccc12 (configuration not stated)
61.8%: XTT viability [1]
inactive: phenotypic severity score ([2]; 24 h) 0 | phenotypic severity score ([2]; 48 h) 0 | phenotypic severity score ([2]; 72 h) 0 | drug effect ([3]; 24 h) 0.0909 | drug effect ([3]; 48 h) 0.1 | drug effect ([3]; 72 h) 0.127

Nc1ncc(-c2ccc(C(F)(F)F)nc2)cc1-c1ccc(C(F)(F)F)nc1
inactive: phenotypic severity score ([2]; 24 h) 0 | phenotypic severity score ([2]; 48 h) 0 | phenotypic severity score ([2]; 72 h) 0 | drug effect ([3]; 24 h) 0.182 | drug effect ([3]; 48 h) 0.15 | drug effect ([3]; 72 h) 0.127
79.3%: XTT viability [1]

c1ccc(-c2cc(N3CCCCC3)c3ccccc3n2)nc1
inactive: phenotypic severity score ([2]; 24 h) 1 | phenotypic severity score ([2]; 48 h) 0 | phenotypic severity score ([2]; 72 h) 1 | drug effect ([3]; 24 h) 0.15 | drug effect ([3]; 48 h) 0.243 | drug effect ([3]; 72 h) 0.389
59.9%: XTT viability [1]

CN1CCCN(C(c2ccccc2)c2ccc(Cl)cc2)CC1 (configuration not stated)
inactive: phenotypic severity score ([2]; 24 h) 0 | phenotypic severity score ([2]; 48 h) 0 | phenotypic severity score ([2]; 72 h) 0 | drug effect ([3]; 24 h) 0.455 | drug effect ([3]; 48 h) 0.05 | drug effect ([3]; 72 h) 0.263
67.9%: XTT viability [1]

CCOc1ccc2cc(-c3nn(C(C)(C)C)c(N)c3C(N)=O)cnc2c1
inactive: phenotypic severity score ([2]; 24 h) 0 | phenotypic severity score ([2]; 48 h) 0 | phenotypic severity score ([2]; 72 h) 0 | drug effect ([3]; 24 h) 0.2 | drug effect ([3]; 48 h) 0.243 | drug effect ([3]; 72 h) 0.389
75.2%: XTT viability [1]

CNCCC(Oc1ccc(C(F)(F)F)cc1)c1ccccc1 (configuration not stated)
inactive: phenotypic severity score ([2]; 24 h) 0 | phenotypic severity score ([2]; 48 h) 0 | phenotypic severity score ([2]; 72 h) 0 | drug effect ([3]; 24 h) 0.05 | drug effect ([3]; 48 h) 0.0811 | drug effect ([3]; 72 h) 0.333
20.4%: XTT viability [1]

CCN(CC)CCCN1CCN(C(=O)c2cccc(-c3noc(C(F)(F)F)n3)c2)CC1
inactive: phenotypic severity score ([2]; 24 h) 0 | phenotypic severity score ([2]; 48 h) 0 | phenotypic severity score ([2]; 72 h) 1 | drug effect ([3]; 24 h) 0.2 | drug effect ([3]; 48 h) 0.111 | drug effect ([3]; 72 h) 0.25
97.3%: XTT viability [1]

CCc1ccc([C@@H]2C[C@H](C(F)(F)F)n3ncc(C(=O)NCc4ccc(OC)cc4)c3N2)cc1
99.5%: XTT viability [1]
inactive: phenotypic severity score ([2]; 24 h) 1 | phenotypic severity score ([2]; 48 h) 1 | phenotypic severity score ([2]; 72 h) 0 | drug effect ([3]; 24 h) 0.1 | drug effect ([3]; 48 h) 0.111 | drug effect ([3]; 72 h) 0.0556

CCOc1ccc2cc(-c3nn(CC4CCN(C)CC4)c4ncnc(N)c34)ccc2c1
inactive: phenotypic severity score ([2]; 24 h) 0 | phenotypic severity score ([2]; 48 h) 0 | phenotypic severity score ([2]; 72 h) 0 | drug effect ([3]; 24 h) 0.1 | drug effect ([3]; 48 h) 0.167 | drug effect ([3]; 72 h) 0.389
44.3%: XTT viability [1]

CC(C)C(Oc1cccc2ccccc12)C(=O)O (configuration not stated)
108%: XTT viability [1]
inactive: phenotypic severity score ([2]; 24 h) 0 | phenotypic severity score ([2]; 48 h) 0 | phenotypic severity score ([2]; 72 h) 0 | drug effect ([3]; 24 h) < 0 | drug effect ([3]; 48 h) < 0 | drug effect ([3]; 72 h) 0.0556

O=C(Nc1ccc(N2CCNCC2)cc1)c1ccn2ncc(-c3cccc(Cl)c3)c2n1
7.7%: XTT viability [1]
active: phenotypic severity score ([2]; 24 h) 2 | phenotypic severity score ([2]; 48 h) 4 | phenotypic severity score ([2]; 72 h) 4 | drug effect ([3]; 24 h) 0.73 | drug effect ([3]; 48 h) 0.778 | drug effect ([3]; 72 h) 0.938

CC(=O)N1CCN(c2ccc(Oc3ccc(Cl)cc3O)cc2)CC1
89.7%: XTT viability [1]
inactive: phenotypic severity score ([2]; 24 h) 0 | phenotypic severity score ([2]; 48 h) 0 | phenotypic severity score ([2]; 72 h) 0 | drug effect ([3]; 24 h) 0.1 | drug effect ([3]; 48 h) 0.027 | drug effect ([3]; 72 h) 0.0303

CS(=O)(=O)N1CCC(Cn2nc(Cc3cccc4ccccc34)c3c(N)ncnc32)CC1
inactive: phenotypic severity score ([2]; 24 h) 0 | phenotypic severity score ([2]; 48 h) 0 | phenotypic severity score ([2]; 72 h) 0 | drug effect ([3]; 24 h) 0.1
122%: XTT viability [1]
active: drug effect ([3]; 48 h) 0.568 | drug effect ([3]; 72 h) 0.636

CC1COC2(CCN(c3nc(=O)c4cc(C(F)(F)F)cc([N+](=O)[O-])c4s3)CC2)O1 (configuration not stated)
inactive: phenotypic severity score ([2]; 24 h) 1 | phenotypic severity score ([2]; 48 h) 0 | phenotypic severity score ([2]; 72 h) 0 | drug effect ([3]; 24 h) 0.136 | drug effect ([3]; 48 h) 0.25 | drug effect ([3]; 72 h) 0.291
80%: XTT viability [1]

Brc1cncc(-c2cc(NCCCn3ccnc3)nc(-c3ccccc3)n2)c1
inactive: phenotypic severity score ([2]; 24 h) 1 | drug effect ([3]; 24 h) 0.273
active: phenotypic severity score ([2]; 48 h) 4 | phenotypic severity score ([2]; 72 h) 4 | drug effect ([3]; 48 h) 0.65 | drug effect ([3]; 72 h) 0.673
12.9%: XTT viability [1]

CCN(CC)S(=O)(=O)c1ccc(Cl)c(C(=O)Nc2ccc3nc(C)sc3c2)c1
inactive: phenotypic severity score ([2]; 24 h) 1 | phenotypic severity score ([2]; 48 h) 0 | phenotypic severity score ([2]; 72 h) 0 | drug effect ([3]; 24 h) 0.05 | drug effect ([3]; 48 h) 0.027 | drug effect ([3]; 72 h) 0.111
87.9%: XTT viability [1]

O=C(Cn1ccnc1[N+](=O)[O-])NCc1ccccc1
89.2%: XTT viability [1]
inactive: phenotypic severity score ([2]; 24 h) 0 | phenotypic severity score ([2]; 48 h) 0 | phenotypic severity score ([2]; 72 h) 0 | drug effect ([3]; 24 h) 0.15 | drug effect ([3]; 48 h) 0.243 | drug effect ([3]; 72 h) 0.222
